Kir21 block – Kir2.1 (mouse) channel inhibition; P35561; HEK293-Kir2.1, FluxOR thallium flux fluorescence; active compounds read low; B-score at 10 µM; actives 0.85% (n = 310,000); AID 1672;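 active = fluorescence ratio B-score at or below minus 3 SD of library scores, with starting-brightness B-score within 2 SD, cut at about -4.2 in these data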;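 also: channel flux triggered by added potassium and thallium sulfate stimulus; B-score of peak minus minimum fluorescence over baseline after thallium stimulus; more negative B-score means stronger Kir2.1 block with less thallium influx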
Target sequence (P35561 whole entry, looked up): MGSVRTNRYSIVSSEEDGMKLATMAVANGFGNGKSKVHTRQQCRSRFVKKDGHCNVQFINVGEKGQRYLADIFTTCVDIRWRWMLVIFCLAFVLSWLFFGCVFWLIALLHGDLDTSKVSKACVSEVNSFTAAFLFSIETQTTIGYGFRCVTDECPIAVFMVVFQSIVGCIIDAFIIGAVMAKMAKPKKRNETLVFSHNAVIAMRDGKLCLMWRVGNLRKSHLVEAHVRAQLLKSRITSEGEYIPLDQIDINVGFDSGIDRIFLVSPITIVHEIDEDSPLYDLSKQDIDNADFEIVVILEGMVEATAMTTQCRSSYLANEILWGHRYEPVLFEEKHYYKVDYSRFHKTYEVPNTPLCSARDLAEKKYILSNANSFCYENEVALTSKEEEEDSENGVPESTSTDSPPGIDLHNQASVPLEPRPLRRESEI
ANO1 block – mouse TMEM16A channel inhibition, primary screen | HEK293 TMEM16A/YFP iodide influx fluorescence, ionomycin | Q8BHY3 | normalized B-score (activity score, 25-100; higher = stronger inhibition) at 10 µM | actives 1.2% (n = 310,000);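 active = ratio plate-corrected score three or more library SD toward inhibition, starting fluorescence score within five deviations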;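 also: score derived from kinetic fluorescence span divided by baseline fluorescence per well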
KCNK9 block – inhibitors of human KCNK9 two-pore domain potassium channel; HEK293 KCNK9, FluxOR thallium flux fluorescence; active compounds read low; B-score at 10 µM; actives 1.2% (n = 310,000); AID 488922;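 active = ratio B-score over 3 SD below the library mean, with starting fluorescence within 5 SD of its mean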;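 also: negative B-score means less thallium flux so channel inhibition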
KCNK3 block – human KCNK3 channel inhibition, primary screen | O14649 | CHO-KCNK3 thallium flux, FluxOR fluorescence; active compounds read low | B-score at 10 µM | actives 0.84% (n = 340,000);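 active = B-score under library mean minus 4 SD, starting fluorescence ratio at most library mean plus 5 SD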;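 also: more negative B-score means stronger inhibition of thallium flux through KCNK3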
ANO1 activ – activators or potentiators of mouse TMEM16A chloride channel; HEK293 TMEM16A/YFP-H148Q/I152L, iodide quench fluorescence; active compounds read low; B-score at 10 µM; actives 0.3% (n = 340,000); AID 623877;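 active = fluorescence-ratio B-score plate-corrected deviation score at least 3 library SD below zero, with starting fluorescence score within 5 deviations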;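 also: channel opened by trigger with iodide after compound preincubation; score built on the fluorescence ratio of max minus min over baseline; more negative score means more quench and so TMEM16A activation or potentiation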
KCNK9 block conf – human KCNK9 inhibitor confirmation; shares compounds with KCNK9 block; HEK293 KCNK9 cells, FluxOR thallium flux fluorescence; inhibition, % at 10 µM; actives 43% (n = 4,900); AID 492992;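 active = thallium signal inhibited by more than 5 SD of the compound-free buffer control wells, on both duplicate plates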;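 also: 0% = assay buffer control wells without compound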
Kir21 sel – selectivity of KCNK9 modulators against mouse Kir2.1; shares compounds with KCNK9 block; Kir2.1 cells, FluxOR thallium flux fluorescence; inhibition, % at 10 µM; actives 4% (n = 4,900); AID 492993;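 active = thallium signal drop more than 5 SD beyond the mean of the no-compound control wells, seen in both duplicate plates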;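 also: signal is fluorescence rise after thallium addition divided by baseline fluorescence; plate controls were assay buffer only for no effect and full block by chlorpromazine control for full effect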
HEK293 Tl ctr – non-induced cell nonspecific activity of KCNK9 modulators. shares compounds with KCNK9 block. non-induced KCNK9-HEK293, FluxOR thallium flux. inhibition, % at 10 µM. actives 40% (n = 4,900);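 active = thallium signal drop beyond 5 SD of the untreated control mean, on both duplicate plates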;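 also: plate controls were buffer only IC0 wells for no effect and SID17386958 at its maximal inhibitory level for full effect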
* hit, by the source's call; i = inactive; . = not tested or not shown. An excerpt weighted towards active compounds, which were near 3.5% of everything screened.

SMILES | Kir21 block | ANO1 block | KCNK9 block | KCNK3 block | ANO1 activ | KCNK9 block conf | Kir21 sel | HEK293 Tl ctr
COc1ccc(C(=O)C2CCCN(Cc3ccc4nonc4c3)C2)cc1OC (configuration not stated) | -0.01 | i | i | i | i | . | . | .
S=C(c1ccc(-c2cccc(Cl)c2)o1)N1CCCCC1 | 0.12 | i | -8.82* | i | i | 32.5%* | i | 32.5%*
O=C(N/N=C/c1ccc(Cl)cc1)c1sccc1OCc1ccc(F)cc1 | -1.83 | i | i | i | i | . | . | .
CCC(C(=O)Nc1ccccc1N1CCCC1)c1ccccc1 (configuration not stated) | -1.81 | i | i | i | i | . | . | .
COc1ccc(C(=O)/C(=C/O)N=Nc2ccc(F)cc2)cc1 | -0.05 | i | -12* | i | i | i | i | i
Cc1cnc(C(=O)OCC(=O)NC2CCCCCCC2)cn1 | 0.27 | i | i | i | i | . | . | .
CC(=NN=C(C)c1ccc(O)cc1)c1ccc(O)cc1 | . | . | . | i | i | . | . | .
Cc1ccc(NC(=O)c2cccc3c2C(=O)N(C2CCCCC2)C3)c(C)c1 | -0.05 | i | i | i | i | . | . | .
Cc1ccc(C(=O)O)cc1NC(=S)NC(=O)c1ccc(-c2ccccc2)cc1 | 0.07 | i | i | i | i | i | i | i
CN1CCN(S(=O)(=O)c2cccs2)CC1 | 1.65 | i | i | i | i | . | . | .
O=C(C1CCC(C(=O)N2CCc3ccccc32)CC1)N1CCc2ccccc21 (configuration not stated) | -0.65 | i | i | i | i | . | . | .
CC1(C)C2CC[C@]3(C)C(CC=C4[C@@H]5C[C@@](C)(CO)[C@@H](O)C[C@]56C[C@@H](OC6=O)[C@]43C)[C@@]2(C)CC[C@@H]1O (some centres not stated) | -0.54 | i | i | i | i | . | . | .
CN(C)c1cccc(C(=O)OCC(=O)N2CCc3ccccc3C2)c1 | 1.17 | i | i | i | i | i | i | i
O=C(Cc1ccc([N+](=O)[O-])cc1)N1CCCCCC1 | -0.84 | i | i | i | i | . | . | .
CC(C)c1ccccc1NC(=O)COC(=O)C1(C)CC1(Cl)Cl (configuration not stated) | -1.07 | i | i | i | i | . | . | .
COC(=O)c1sc(-c2ccc(C(C)(C)C)cc2)cc1NC(=O)CSCC(=O)O | 0.82 | i | i | i | i | i | i | i
Cc1cc(NC(=O)C(C)C)ncc1NC(=O)c1ccccn1 | 1.21 | i | i | i | i | i | i | i
Cc1csc(NC(=O)c2nn(C)c(C)c2[N+](=O)[O-])n1 | 1.16 | i | i | i | i | . | . | .
Cc1ccc(NC(=O)c2cnccn2)nc1 | -0.54 | i | i | i | i | . | . | .
CC(=O)c1ccc(NC(=O)C(C)OC(=O)c2cccc(-n3cnnn3)c2)cc1 (configuration not stated) | 0.43 | i | i | i | i | . | . | .
CCOc1ccccc1OCCOc1ccccc1CC | -1.87 | i | i | i | i | i | i | i
Cc1cccc(-c2noc(CN(C(=O)CCc3ccccc3)C(C)C)n2)c1 | 3.03 | i | i | i | i | i | i | 25.5%*
C[C@H](NC(=O)c1nc[nH]c1C(=O)N[C@@H](CCCCNC(=O)OC(C)(C)C)C(=O)OC(C)(C)C)c1ccccc1 | -0.23 | i | -11.2* | i | i | i | i | 29.0%*
Cc1cc(C)c(C#N)c(SCC(=O)c2cc(C)n(CCc3ccccc3)c2C)n1 | -0.42 | i | -8.18* | i | i | 31.5%* | i | 34.5%*
COc1cc(NS(=O)(=O)c2ccc(NC(=S)Nc3ccccc3)cc2)nc(OC)n1 | -0.09 | i | i | i | i | . | . | .
SMILES | Kir21 block | ANO1 block | KCNK9 block | KCNK3 block | ANO1 activ | KCNK9 block conf | Kir21 sel | HEK293 Tl ctr
Cc1ccc(-c2nc(CSc3nc4ccccc4c(=O)n3C)cs2)cc1 | 0.39 | i | i | i | i | . | . | .
COc1cccc(CN(C)C(c2ccccc2)c2ccccc2)c1OC | 0.41 | i | -8.22* | i | i | i | i | i
CCN1/C(=C/C=C/c2sc3ccccc3[n+]2CC)Sc2ccccc21 | -1.44 | i | -24.1* | -13.2* | i | i | i | i
O=C(Nc1cc2c3c(c1)C1CCCC1CN3CC1CCCC21)c1ccccc1 (configuration not stated) | 1.2 | i | -11.8* | i | i | i | i | i
CCCCNc1c(-c2ccc(SC3CCCCC3)cc2)nc2ccccn12 | 0.12 | i | i | i | i | . | . | .
COc1ccc(OC)c(NC(=O)C(C)OC(=O)c2cc3ccccc3[nH]2)c1 (configuration not stated) | . | . | . | i | i | . | . | .
Cc1ccc(CSCC(=O)NCCc2ccccc2)cc1 | -0.81 | i | i | i | i | i | i | i
C#CCn1c(S(=O)(=O)Cc2ccc(C)cc2)nc(-c2ccccc2)c1-c1ccccc1 | 1.1 | i | -11.6* | i | i | 59.0%* | i | 35.5%*
O=C(CNC(=O)Cc1ccccc1)NCC(=O)OCc1ccccc1 | -0.14 | i | i | i | i | . | . | .
O=C(Nc1cccc(Cl)c1)c1cccc(Oc2ccc([N+](=O)[O-])cc2Cl)c1 | -1.34 | i | i | i | i | i | i | i
Cc1cc(C)c(S(=O)(=O)Nc2ccccc2C(=O)N2CCCC2)c(C)c1 | 1.69 | i | i | i | i | . | . | .
COc1ccc2oc(=O)c(-c3csc(Nc4cccc(O)c4)n3)cc2c1 | 1.42 | i | -15* | i | i | 65.5%* | i | 28.5%*
Cc1ccc(-c2nnc(SCC(=O)NCC3CCCO3)nc2-c2ccc(C)cc2)cc1 (configuration not stated) | . | . | . | i | i | . | . | .
Cc1ccc(-c2noc(CN(C(=O)C(c3ccccc3)c3ccccc3)C(C)C)n2)cc1 | 1.59 | i | -11.8* | i | i | 40.0%* | i | 33.0%*
CC1(C)Cc2c(C#N)c(N3CCN(C(=O)c4ccccc4Cl)CC3)nc(-c3ccco3)c2CS1 | 1.54 | i | i | i | i | . | . | .
O=C(N/N=C/c1ccc(O)cc1O)c1ccc(CN2C(=O)c3cccc4cccc2c34)cc1 | 0.34 | i | -11.9* | -11.6* | i | 37.0%* | i | 33.0%*
Cc1cc(C)nc(NC(=NCCc2c[nH]c3ccccc23)NC(=O)Nc2ccccc2)n1 | 0.03 | i | i | i | i | i | i | i

Assay outcomes from PubChem BioAssay.
